These results are taken from PubChem BioAssay (NCATS).

Results filed as inconclusive are left out. A call without a number means that no potency is given here. Calls of active or inactive are those of the source. Calls follow the shape of the dose curve; as a rule, active = well fitted inhibition curve with a large enough effect; inconclusive = small, poorly fitted or top-dose-only effect; inactive = flat fitted curve, though single readings scatter.

For this assay, the system named is CRL-7250. The experiment in a line: qHTS assay to identify novel small-molecules to repurpose for Merkel cell carcinoma treatment (AID 1296009). Also: nearly all actives have a fitted effect of over 60% in size. Particulars: MCC and control cell lines, CellTiter-Glo viability, 72 h; series mostly up to 92 µM. An outline of the steps: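 After compound transfer in DMSO, plates were kept 72 hr at 37 degree celsius. Luminescent ATP signal from CellTiter-Glo served as viability measure, normalized against DMSO and no-cell controls.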
Background: Quantitative high-throughput screening tests each substance at several concentrations.
On to `CC(=O)O[C@]1(C(C)=O)CC[C@H]2[C@@H]3CCC4=CC(=O)CCC4=C3[C@@H](c3ccc(N(C)C)cc3)C[C@@]21C`, for which the Potency result was “inactive”. As for `C[C@H]1[C@H](C)CC[C@]2(C(=O)O)CC[C@]3(C)C(=CCC4[C@@]5(C)C[C@@H](O)[C@H](O)C(C)(C)C5CC[C@]43C)[C@H]12` (stereo not given in full), the Potency entry is “inactive”. Same read-out and setting: with `C/C1=C\CC[C@H](C)CCO[C@@H]2O[C@H](CO[C@@H]3OC[C@](O)(COC1=O)[C@H]3O)[C@@H](O)[C@H](O)[C@H]2O` the entry was “inactive”; with `O=C(NCCCN1CCC2(CC1)OCc1ccccc12)[C@H]1CCCN1Cc1ccccc1`, “inactive”. On the same count and under the same terms, with `O=C(O)C[C@H]1CCC(=O)[C@@H]1C/C=C\CCO` the entry was “inactive”. For `CC[C@H](C)[C@H](NC(=O)[C@H](Cc1ccc(O)cc1)NC(=O)[C@@H](N)C(C)C)C(=O)N[C@@H](Cc1cnc[nH]1)C(=O)N1CCC[C@H]1C(=O)N[C@@H](Cc1ccccc1)C(=O)O`, the outcome was “inactive [at 4.96 µM]”. On to `CC1=C[C@@H]2[C@H]3[C@@H]4O[C@@](C)(CC[C@H]4O)[C@H]3CC(=O)[C@]23C(=O)N[C@@H](CC(C)C)[C@@H]3[C@@H]1C`, for which the Potency result was “inactive”. Still for that read-out and setting: with `CCCCCCCOc1cc2c(cc1/C(C)=C/c1ccc(C(=O)O)cc1)C(C)(C)CCS2(=O)=O` the entry was “inactive”; with `COc1ccc(S(=O)(=O)Nc2c(C)cc(C)cc2C)cc1`, “inactive”. Turning to `COc1cc(C(=O)O)ccc1OC1OC(CO)C(O)C(O)C1O` (stereo not given), the Potency entry is “inactive”. Consider `O=C(/C=C/c1ccc(O)cc1)OC[C@H]1O[C@@H](O/C(=C\c2ccccc2)C(=O)O)[C@H](O)[C@@H](O)[C@@H]1O`, for which the Potency result is “inactive”. The same measure, in the same setting: next, `COc1cc([C@H]2OC[C@]3(OC(C)=O)[C@@H](c4ccc(O[C@@H]5O[C@H](CO)[C@@H](O)[C@H](O)[C@H]5O)c(OC)c4)OC[C@H]23)ccc1O`: “inactive”.

`CC(=O)[C@H]1CC[C@H]2[C@@H]3CC=C4C[C@@H](OS(=O)(=O)O)CC[C@]4(C)[C@H]3CC[C@]12C`: the Potency entry is “inactive”. Same read-out and setting: with `CC(=O)/C=C/C1C(C)CC(O[C@@H]2O[C@H](CO)[C@@H](O)[C@H](O)[C@H]2O)CC1(C)C` (stereo not given in full) the entry was “inactive”; with `CC1CC(=O)C2=C(O1)OC1(C)CCC3C(C)(C)C4OC4C(=O)C3(C)C1C2` (stereo not given), “inactive”. Still for that read-out and setting: next, `COc1cc2c(cc1OC)CN(C(=O)[C@@H](NCc1ccncc1)C(C)(C)C)CC2`: “inactive”; `CCC/C=C/C=C/C1CC(O)C(O)C(=O)C1CO` (stereo not given): “inactive”.

For the molecule `COc1cccc(-n2nc(C(=O)O)cc2-c2ccc(C3CCCCC3)c(Cl)c2)c1`, the Potency result is “inactive”. On to `C/C=C1\[C@H](O[C@@H]2O[C@H](CO)[C@@H](O)[C@H](O)[C@H]2O)OC=C(C(=O)OC)[C@H]1CC(=O)OC`, for which the Potency result is “inactive”.

Regarding `CC1C(=O)OCC2=CCN3CCC(OC(=O)C(C)(O)C1(C)O)C23` (stereo not given), the Potency entry was “inactive”. As for `CNC(=O)c1ccc2cc([C@@]3(O)CCn4cncc43)ccc2c1`, the Potency entry is “inactive”.

On to `CC(C)C1C(OC(=O)/C=C/c2ccccc2)CC2(C)OC2CCC2(C)OC2C1O` (stereo not given), for which the Potency entry is “inactive”. Still for that read-out and setting: with `COc1c2c(c(C)c3c1C(=O)OC3)O[C@@]1(C)CC(O)C(C(C)(C)O)[C@](C)(CCC(=O)O)[C@H]1C2` (stereo not given in full) the entry was “inactive”. Consider `C=C[C@H]1[C@H](O[C@@H]2O[C@H](CO[C@@H]3OC[C@](O)(CO)[C@H]3O)[C@@H](O)[C@H](O)[C@H]2O)OC=C2C(=O)OCC[C@H]21`, for which the Potency result was “inactive”.

Regarding `C[C@@H](CC[C@@H]1[C@@]2(C)CCCC(C)(C)C2CC[C@@]1(C)O)CC(=O)O` (stereo not given in full), the Potency result was “inactive”. On to `C[C@@H]1O[C@@H](O[C@H]2[C@H](O[C@H]3[C@H](O[C@H]4CC[C@@]5(C=O)C(CC[C@]6(C)C5CC=C5C7CC(C)(C)C[C@@H](O)[C@]7(C)CC[C@]56C)C4(C)C)O[C@H](C(=O)O)[C@@H](O)[C@@H]3O)OC[C@@H](O)[C@@H]2O)[C@H](O)[C@H](O)[C@H]1O` (stereo not given in full), for which the outcome is “inactive [at 9.27 µM]”. In the case of `CC(=O)c1cc2c(cc1O)OC(C)(C)C=C2`, the Potency result is “inactive”. With `C#Cc1cnc2[nH]c(=O)n(C(CC)CC)c2n1`, the Potency result was “inactive”.

Turning to `C=CC(C)(O)CC/C=C(\C)C1CC=C(C)C(=O)O1` (stereo not given), the Potency entry was “inactive”.

For the molecule `CC(NCc1ccc(OCc2cccc(F)c2)cc1)C(N)=O` (stereo not given), the Potency entry is “inactive”. As to `CC1(C)CC[C@]2(C(=O)O)CC[C@]3(C)C(=CCC4[C@@]5(C)C[C@@H](O)[C@H](O)[C@@](C)(CO)C5CC[C@]43C)C2C1` (stereo not given in full), the Potency result is “inactive”. For `CC(=O)OC[C@]12[C@H](OC(C)=O)[C@H](OC(=O)c3ccccc3)[C@@H]3[C@@H](OC(C)=O)[C@]1(OC3(C)C)[C@H](C)C[C@H](OC(C)=O)[C@@H]2OC(=O)c1ccccc1`, the Potency entry is “inactive”. On the same count and under the same terms, with `CC(C)C1CCC(CO)=CC1/C=C(\CO)C(=O)OCC1(O)CCC(C(C)C)C2C=C(C(=O)O)COC(=O)C21` (stereo not given) the entry was “inactive”; with `COCC(=O)N1CCc2cc(-c3csc(NC(=O)c4cc(OC)cc(OC)c4)n3)ccc21`, “inactive”.

With `OCC(O)C(c1c[nH]c2ccccc12)c1c[nH]c2ccccc12` (stereo not given), the Potency result was “inactive”. With `C=C(C)C1CCC2(C(=O)O)CCC3(C(=O)O)C(CCC4C5(C)CCC(O)C(C)(C(=O)O)C5CCC43C)C12` (stereo not given), the Potency entry was “inactive”. Still for that read-out and setting: next, `CC(/C=C/[C@]1(O)[C@@]2(C)CO[C@@]1(C)C[C@@H](O)C2)=C\C(=O)O[C@@H]1O[C@H](CO)[C@@H](O)[C@H](O)[C@H]1O`: “inactive”. In the case of `CC12CCC(=O)C=C1C(O)CC1C2C(O)CC2(C)C1CC[C@]2(O)C(=O)CO` (stereo not given in full), the outcome was “inactive [at 9.27 µM]”. Turning to `CC(=C\C(C)O)/C=C(\C)C(=O)CC1CC(CC(N)=O)CC(=O)O1` (stereo not given), the Potency result was “inactive”. As to `COc1c2c(c(C)c3c1C(=O)OC3)OC1(C)CC(O)C34OC(O)(CCC3(C)C1C2)OC4(C)C` (stereo not given), the Potency entry is “inactive”.
